# The sample as a whole holds a higher share of hits than the screen did.
# IDE exosite inh = exo-site inhibitors of human insulin-degrading enzyme | AID 1259349 | P14735 | z-score at 20 µM | purified IDE, FL-6b probe fluorescence polarization; hits give low values | 17,000 tested, 6.3% active;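 active = z-score of -3 or lower, meaning strong loss of probe binding signal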;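 note: His-tagged human IDE residues 42-1019 made in E. coli with 30 nM FL-6b probe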
# The depositor's hits bear a star.
SMILES,IDE exosite inh
O=C(c1ccccc1F)N1CC(=O)N2[C@H](CO)[C@H](c3ccc(C#Cc4ccccc4)cc3)[C@@H]2C1,-1.8
COCC(=O)N1CCCCN2[C@H](CO)[C@H](c3ccc(-c4ccc(OC)cc4)cc3)[C@@H]2C1,-0.47
OC[C@H]1[C@@H](c2ccc(-c3ccccc3)cc2)[C@H]2CN(Cc3cncnc3)CCCCN21,-1.3
CCC(=O)Nc1ccc2c(c1)OC[C@@H](C)N(Cc1ccccc1)C[C@H](C)[C@H](OC)CN(C)C2=O,1.6
COc1ccc(C#Cc2ccc([C@@H]3[C@@H](CO)N4CCCCN(C(=O)c5ccncc5)C[C@H]34)cc2)cc1,1.7
CCN(C[C@H]1N[C@H](CO)[C@@H]1c1ccc(-c2ccccc2)cc1)C(=O)COC,1.2
COc1cccc(-c2ccc([C@@H]3[C@@H](CO)N4CCCCN(S(=O)(=O)c5cn(C)cn5)C[C@H]34)cc2)c1,1.4
O=C(C[C@@H]1C[C@@H]2c3cc(NS(=O)(=O)c4ccc(F)cc4)ccc3O[C@@H]2[C@H](CO)O1)NCCN1CCCCC1,1.7
O=C(C[C@H]1CC[C@H]2[C@@H](COC[C@H](O)CN2Cc2nccs2)O1)NCc1ccccc1Cl,-1.3
C/C=C/c1ccc([C@H]2[C@@H](CO)N3C(=O)CN(C(=O)CC4CC4)C[C@@H]23)cc1,-1.4
COCC(=O)N1C[C@@H](C)[C@@H](OC)CN(C)C(=O)c2ccc(NC(=O)Nc3cccc(F)c3)cc2OC[C@@H]1C,1.1
CCCC#Cc1ccc([C@H]2[C@H]3CN(S(=O)(=O)Cc4ccccc4)CC(=O)N3[C@H]2CO)cc1,5.9
CN(C)C(=O)c1cccc(-c2ccc(C3[C@H]4CNC[C@@H]3N4C(=O)NC3CCCC3)cc2)c1 (stereo partly specified),5.7
CC(C)N(C[C@H]1N[C@H](CO)[C@@H]1c1ccccc1)C(=O)CN1CCOCC1,7.2
CCCN(C[C@H]1[C@H](c2ccccc2)[C@@H](CO)N1C(C)=O)C(=O)NC(C)C,4.9
O=C(c1ccccc1)N1CC(=O)N2[C@H](C1)[C@@H](c1ccc(-c3ccccc3)cc1)[C@@H]2CO,-0.84
CCCNC(=O)N1CC(=O)N2[C@H](C1)[C@H](c1ccc(C#Cc3ccc(F)cc3)cc1)[C@@H]2CO,2.6
COc1ccc(-c2ccc([C@@H]3[C@@H](CO)N4CCCCN(C(=O)NC(C)C)C[C@@H]34)cc2)cc1,-4.1*
CCC(=O)N1CCCCN2[C@H](CO)[C@H](c3ccc(-c4ccc(F)cc4)cc3)[C@@H]2C1,1.7
Cc1ccc(-c2ccc([C@H]3[C@H](CO)N4C(=O)CN(C(=O)CN5CCOCC5)C[C@@H]34)cc2)cc1,0.8
O=C(Nc1ccccc1F)N1CC(=O)N2[C@@H](CO)[C@@H](c3ccc(C#Cc4ccccc4)cc3)[C@@H]2C1,-5.8*
COc1ccccc1NC(=O)N1CCCCN2[C@H](CO)[C@H](c3ccc(C#Cc4ccccc4)cc3)[C@H]2C1,-0.26
COc1cccc(-c2ccc([C@H]3[C@@H](CO)N4C(=O)CN(C(=O)NC(C)C)C[C@@H]34)cc2)c1,-5.4*
COc1ccccc1-c1ccc([C@@H]2[C@H](CO)N3CCCCN(C(=O)c4ccncc4)C[C@@H]23)cc1,-13*
C[C@H](CO)N1C[C@H](C)[C@@H](CN(C)Cc2ccc(C(=O)Nc3ccccc3N)cc2)Oc2ccc(NC(=O)Cn3cnnn3)cc2C1=O,1
SMILES,IDE exosite inh
O=C(NC1CCCCC1)N1CC(=O)N2[C@H](C1)[C@@H](c1ccc(/C=C/c3ccccc3)cc1)[C@@H]2CO,-1.7
Cn1cnc(S(=O)(=O)N2CCCCN3[C@H](CO)[C@H](c4ccc(-c5ccccc5)cc4)[C@@H]3C2)c1,1.9
Cc1cccc(-c2ccc([C@H]3[C@@H](CO)N4CCCCN(Cc5cccnc5)C[C@@H]34)cc2)c1,-1.8
O=S(=O)(c1ccc(F)cc1)N1CCCCN2[C@H](C1)[C@@H](c1ccc(-c3cncnc3)cc1)[C@@H]2CO,0.5
CCC(=O)N1C[C@H](C)[C@H](OC)CN(C)C(=O)c2cc(NC(=O)Nc3ccc(Cl)cc3)ccc2OC[C@@H]1C,-0.64
OC[C@H]1[C@H](c2ccc(Br)cc2)[C@H]2CN(Cc3ccccn3)CCCCN21,-0.091
C[C@@H]1CN([C@@H](C)CO)C(=O)c2cc(NC(=O)Nc3ccc(C(F)(F)F)cc3)ccc2O[C@@H](C)CCCCO[C@H]1CN(C)S(=O)(=O)c1ccc(Cl)cc1,0.032
O=C(C1CC1)N1CC(=O)N2[C@H](C1)[C@H](c1ccc(-c3ccccc3F)cc1)[C@@H]2CO,-0.66
O=C(c1cccnc1)N1CC(=O)N2[C@H](CO)[C@H](c3ccc(/C=C/c4ccccc4)cc3)[C@H]2C1,-16*
CCCC#Cc1ccc([C@@H]2[C@@H](CO)N3CCCCN(C(=O)NC4CCCC4)C[C@H]23)cc1,-4.9*
CC(C)NC(=O)N(C)C[C@@H]1Oc2ccc(NC(=O)Cc3ccccc3)cc2CC(=O)N([C@@H](C)CO)C[C@H]1C,1.1
CCc1csc(N2[C@@H](C#N)[C@@H](c3ccccc3-c3cccc(F)c3)[C@@H]2CO)n1,1.2
CCN1CC(=O)N2[C@H](C1)[C@@H](c1ccc(-c3ccccc3F)cc1)[C@@H]2CO,-2.6

# Compound activity deposited in PubChem BioAssay by Broad Institute.
